From PubChem BioAssay (NCI)
About 83,000 compounds went through this panel and 20% of them were active in at least one assay; those are over-represented in the sample as a whole.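 96-well plates, one dose, 48 hours. Percent growth reported; active if below 10.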 Unmarked numbers belong to inactive results. Activity calls are given as the source filed them.

What follows are molecules tested on SNB-75 CNS (assay: NCI-60 one-dose screen, 48 h (100 = growth as untreated, 0 = no growth, -100 = all killed)). Settings: 10 µM unless noted.
`CCCNC(=O)Oc1ccc(/C(=C(/C)Cc2ccc(OC)cc2)c2ccc(OCCCN(C)C)cc2)cc1` showed a growth of 80.8%.
For `C/C(=N\NC(=O)c1ccccc1O)c1cccc(/C(C)=N/NC(=O)c2ccccc2O)n1`, the growth was 74.9%.
In the case of `COCCn1c(-c2csc(-c3cn(C)c4ccc(OC)cc34)n2)cc2cccnc21`, the growth is reported as 72.4%.
In the case of `Cn1c(=O)c2[nH]c(N/N=C/c3ccccc3Br)nc2n(C)c1=O`, the growth is reported as 97.6%.
`O=C(Nc1nn(-c2ccc(Cl)cc2Cl)nc1-c1ccccc1)c1ccccc1` gave a growth of 85.7%.
With `C=C1C(=O)O[C@H]2[C@H]1CC/C(COC(=O)NCc1ccc(Cn3c(=O)sn(CCI)c3=O)cc1)=C\CC[C@@]1(C)O[C@@H]21` the growth was 81.2%.
Molecule `Brc1c2c(c(Br)c3ccccc13)CCCC2` has a growth of 97.8%.
`CS(=O)(=O)c1cccc(-c2c(-c3cccc(OS(N)(=O)=O)c3)nc3sccn23)c1` gave a growth of 70.8%.
Work on `Oc1ccc(CCn2c(O)c(/C=C3\CN=c4ccccc4=N3)sc2=S)cc1` yielded a growth of 23.2%.
For `O=C(O)[C@@H]1c2ccccc2-c2ccccc2[C@H]1C(=O)O`, the growth was 93.3%.
In the case of `Cn1cc(-c2csc(-c3ccc(Cl)cc3)n2)c2cccnc21`, the growth is reported as -82.5% [100 µM] (active).
For `NC(=O)c1c(NC(=O)c2ccccc2)sc2c1CCC(=O)C2`, the growth was -3.05% (active).
`Cc1cc(Cl)ccc1Nc1nc(C(F)(F)F)ccc1C(=O)N/N=C/c1ccc([N+](=O)[O-])cc1` was tested, and the growth was -12.2% (active).
With `N#Cc1c(NC(=O)c2ccccc2)sc2c1CCC(=O)C2` the growth was -6.39% (active).
Work on `Cc1ccc(-c2nn(-c3ccccc3)cc2C=C2C(=O)ON=C2C(C)C)cc1` yielded a growth of 70.3%.
In the case of `CC(C)n1cnc2c(=S)nc[nH]c21`, the growth is reported as 117%.
In the case of `CN1C(=O)/C(=C/c2ccc(C(=O)Nc3ncc(Cc4ccc(Cl)cc4)s3)cc2)SC1=S`, the growth is reported as 52.1%.
Work on `O=C(Nc1ccc(NC(=O)c2cc(=O)[nH]c3ccccc23)cc1)Nc1cccc(C(F)(F)F)c1` yielded a growth of 58.5%.
`O=C(NCCCCNC(=O)OCc1ccc2c(Cl)cc(Cl)c(O)c2n1)OCc1ccc2c(Cl)cc(Cl)c(O)c2n1` gave a growth of 24.6%.
`CCC(C)N(c1ccc(Cl)cc1)c1nc(-c2ccc(Br)cc2)cs1` (stereo not given) showed a growth of 102%.
`COc1cc(-n2cc(-c3cc(O)c(C/C=C(\C)CCC=C(C)C)c(O)c3)nn2)cc2c1O[C@]1(C)CC[C@@H](O)C(C)(C)[C@H]1C2` was tested, and the growth was 7.34% (active).
Work on `C=CCn1c(SCC(=O)Nc2ccc(C(=O)/C=C/c3ccc(Cl)cc3)cc2)nnc1-c1cc(-c2ccc(S(N)(=O)=O)cc2)nc2ccccc12` yielded a growth of 56%.
For `Clc1ccc2c(c1)N(c1ncnc3ccc(-c4cnc5[nH]ncc5c4)cc13)CC2`, the growth was -16.8% (active).
`O=C(Nc1ccc(-c2nc(N3CCOCC3)c3cccn3n2)cc1)Nc1cccnc1` was tested, and the growth was -26.5% (active).
With `CCc1ccc(Oc2cn[nH]c2-c2ccc(OCCc3ccc(F)cc3)cc2O)cc1` the growth was 79%.
In the case of `C#Cc1cccc(Nc2ncnc3ccc(-c4cnc(N)nc4)cc23)c1`, the growth is reported as 6.34% (active).
With `Oc1c(Cl)cc(Cl)c2ccc(Cn3cc(-c4cc(C(F)(F)F)cc(C(F)(F)F)c4)nn3)nc12` the growth was 62.3%.
`COc1cc(N2C(=O)[C@H](O)C2c2ccc(SC)cc2)cc(OC)c1OC` (stereo not given in full) was tested, and the growth was 83.8%.
Molecule `OCCCC1CCN(C(Cc2ccccc2)c2ccccc2)CC1` (stereo not given) has a growth of 84.2%.
With `CNC(=O)c1c(NC(=O)c2ccc(C(F)(F)F)cc2)sc2c1CCC(=O)C2` the growth was -17.4% (active).
`CC/C(=C(/c1ccc(Cl)cc1)c1ccc(OCCN2CCCC2)cc1)c1ccc(OC)cc1` showed a growth of 103%.
`O=C1Nc2ccccc2/C1=C\c1nc(-c2ccccc2F)n2ccccc12` was tested, and the growth was -68.2% (active).
`Cc1cc(=O)[nH]c2c(C#N)cnn12` showed a growth of 100%.
For `COc1ccc(C/C(C)=C(/c2ccc(OCCN3CCCCC3)cc2)c2ccc(OC(=O)NCc3ccccc3)cc2)cc1`, the growth was -88.9% (active).
Work on `COc1ccc(CC(C#N)c2cc3ccccc3[nH]2)cc1` (stereo not given) yielded a growth of 78.2%.
`N#CC1CCc2c(c(-c3cn[nH]c3C(F)(F)F)nc3c(F)cc4[nH]ncc4c23)C1` (stereo not given) was tested, and the growth was -4.91% (active).
With `Cn1ccnc1C(=O)C(=O)Nc1ccc(CC(=O)Nc2ccccc2)cc1` the growth was 92.2%.
`Cc1ccc(/C=N/Nc2nc(Nc3ccccc3)nc(-n3nc(C)cc3C)n2)cc1` gave a growth of 83.4%.
`Cc1nc2ncnc(Cl)c2[nH]1` gave a growth of 89.1%.
`COc1ccc2[nH]cc(-c3nc(-c4c[nH]c5ccncc45)cs3)c2c1` gave a growth of 76.1%.

Each molecule was assayed on SNB-19 CNS in the same assay as above. Settings: 10 µM unless noted.
In the case of `CCCNC(=O)Oc1ccc(/C(=C(/C)Cc2ccc(OC)cc2)c2ccc(OCCCN(C)C)cc2)cc1`, the growth is reported as 88.8%.
`C/C(=N\NC(=O)c1ccccc1O)c1cccc(/C(C)=N/NC(=O)c2ccccc2O)n1` showed a growth of 20%.
In the case of `COCCn1c(-c2csc(-c3cn(C)c4ccc(OC)cc34)n2)cc2cccnc21`, the growth is reported as 85.3%.
Work on `Cn1c(=O)c2[nH]c(N/N=C/c3ccccc3Br)nc2n(C)c1=O` yielded a growth of 109%.
`O=C(Nc1nn(-c2ccc(Cl)cc2Cl)nc1-c1ccccc1)c1ccccc1` gave a growth of 105%.
Molecule `C=C1C(=O)O[C@H]2[C@H]1CC/C(COC(=O)NCc1ccc(Cn3c(=O)sn(CCI)c3=O)cc1)=C\CC[C@@]1(C)O[C@@H]21` has a growth of 97.2%.
Work on `Brc1c2c(c(Br)c3ccccc13)CCCC2` yielded a growth of 96.4%.
`CS(=O)(=O)c1cccc(-c2c(-c3cccc(OS(N)(=O)=O)c3)nc3sccn23)c1` showed a growth of 97.5%.
Work on `Oc1ccc(CCn2c(O)c(/C=C3\CN=c4ccccc4=N3)sc2=S)cc1` yielded a growth of 82.2%.
`O=C(O)[C@@H]1c2ccccc2-c2ccccc2[C@H]1C(=O)O` gave a growth of 100%.
`Cn1cc(-c2csc(-c3ccc(Cl)cc3)n2)c2cccnc21` was tested, and the growth was -41.8% [100 µM] (active).
Work on `NC(=O)c1c(NC(=O)c2ccccc2)sc2c1CCC(=O)C2` yielded a growth of 18.6%.
Work on `Cc1cc(Cl)ccc1Nc1nc(C(F)(F)F)ccc1C(=O)N/N=C/c1ccc([N+](=O)[O-])cc1` yielded a growth of 22.7%.
For `N#Cc1c(NC(=O)c2ccccc2)sc2c1CCC(=O)C2`, the growth was 19.1%.
Work on `Cc1ccc(-c2nn(-c3ccccc3)cc2C=C2C(=O)ON=C2C(C)C)cc1` yielded a growth of 78.4%.
`CC(C)n1cnc2c(=S)nc[nH]c21` gave a growth of 107%.
`CN1C(=O)/C(=C/c2ccc(C(=O)Nc3ncc(Cc4ccc(Cl)cc4)s3)cc2)SC1=S` showed a growth of 69.3%.
For `O=C(Nc1ccc(NC(=O)c2cc(=O)[nH]c3ccccc23)cc1)Nc1cccc(C(F)(F)F)c1`, the growth was 23.8%.
`O=C(NCCCCNC(=O)OCc1ccc2c(Cl)cc(Cl)c(O)c2n1)OCc1ccc2c(Cl)cc(Cl)c(O)c2n1` showed a growth of 62.7%.
`CCC(C)N(c1ccc(Cl)cc1)c1nc(-c2ccc(Br)cc2)cs1` (stereo not given) showed a growth of 105%.
Molecule `COc1cc(-n2cc(-c3cc(O)c(C/C=C(\C)CCC=C(C)C)c(O)c3)nn2)cc2c1O[C@]1(C)CC[C@@H](O)C(C)(C)[C@H]1C2` has a growth of 32.5%.
With `C=CCn1c(SCC(=O)Nc2ccc(C(=O)/C=C/c3ccc(Cl)cc3)cc2)nnc1-c1cc(-c2ccc(S(N)(=O)=O)cc2)nc2ccccc12` the growth was 81.4%.
`Clc1ccc2c(c1)N(c1ncnc3ccc(-c4cnc5[nH]ncc5c4)cc13)CC2` gave a growth of 42.8%.
`O=C(Nc1ccc(-c2nc(N3CCOCC3)c3cccn3n2)cc1)Nc1cccnc1` was tested, and the growth was 5.92% (active).
For `CCc1ccc(Oc2cn[nH]c2-c2ccc(OCCc3ccc(F)cc3)cc2O)cc1`, the growth was 108%.
`C#Cc1cccc(Nc2ncnc3ccc(-c4cnc(N)nc4)cc23)c1` was tested, and the growth was 47.2%.
`Oc1c(Cl)cc(Cl)c2ccc(Cn3cc(-c4cc(C(F)(F)F)cc(C(F)(F)F)c4)nn3)nc12` showed a growth of 94%.
`COc1cc(N2C(=O)[C@H](O)C2c2ccc(SC)cc2)cc(OC)c1OC` (stereo not given in full) gave a growth of 35.9%.
`OCCCC1CCN(C(Cc2ccccc2)c2ccccc2)CC1` (stereo not given) gave a growth of 101%.
For `CNC(=O)c1c(NC(=O)c2ccc(C(F)(F)F)cc2)sc2c1CCC(=O)C2`, the growth was 2.58% (active).
`CC/C(=C(/c1ccc(Cl)cc1)c1ccc(OCCN2CCCC2)cc1)c1ccc(OC)cc1` gave a growth of 80.1%.
Work on `O=C1Nc2ccccc2/C1=C\c1nc(-c2ccccc2F)n2ccccc12` yielded a growth of 45.8%.
Molecule `Cc1cc(=O)[nH]c2c(C#N)cnn12` has a growth of 98.1%.
In the case of `COc1ccc(C/C(C)=C(/c2ccc(OCCN3CCCCC3)cc2)c2ccc(OC(=O)NCc3ccccc3)cc2)cc1`, the growth is reported as -90.6% (active).
`COc1ccc(CC(C#N)c2cc3ccccc3[nH]2)cc1` (stereo not given) showed a growth of 92.8%.
Molecule `N#CC1CCc2c(c(-c3cn[nH]c3C(F)(F)F)nc3c(F)cc4[nH]ncc4c23)C1` (stereo not given) has a growth of 32.7%.
`Cn1ccnc1C(=O)C(=O)Nc1ccc(CC(=O)Nc2ccccc2)cc1` showed a growth of 96.5%.
`Cc1ccc(/C=N/Nc2nc(Nc3ccccc3)nc(-n3nc(C)cc3C)n2)cc1` showed a growth of 74.4%.
For `Cc1nc2ncnc(Cl)c2[nH]1`, the growth was 99.7%.
Work on `COc1ccc2[nH]cc(-c3nc(-c4c[nH]c5ccncc45)cs3)c2c1` yielded a growth of 47.1%.
